Reference: PubChem BioAssay (Tox21)
Inconclusive results are not listed. Activity calls are given as the source filed them. Unless noted, calls come from the whole dose curve; as a rule, active = well fitted curve in the direction sought with a large enough effect in the repeat runs; inconclusive = weak or mixed curves; inactive = no such curve, though single readings can be large; an effect the other way counts as inactive or inconclusive. Positions of bridges follow the written chain, without caps; N, C: chain ends. Non-standard residues stand in square brackets, D forms with d. Residues, ends and D or L forms follow the SMILES beside them. hArg = N=C(N)NCCCC[C@H](N)C(=O)O; Mpa = O=C(O)CCS

Legend:
[1] = qHTS assay to identify small molecule agonists of the vitamin D receptor (VDR) signaling pathway - cell viability counter screen (AID 743224); note: series mostly up to about 63 µM; % is set by controls: 0 for no effect and ±100 for the full control effect; nearly all actives have a fitted effect of over 50% in size
Outline: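 VDR-bla cells were preincubated 4 h at 37C/5% CO2, then exposed to compounds for 16 h. After the 2 h room-temperature bla FRET read, CellTiter-Glo was added to the same wells and luminescence read after 30 min.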

[2] = qHTS assay to identify small molecule antagonists of the vitamin D receptor (VDR) signaling pathway - cell viability counter screen (AID 743225); note: % is set by controls: 0 for no effect and ±100 for the full control effect; nearly all actives have a fitted effect of over 50% in size
Outline: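 HEK293T VDR-bla; cpd + 1a,25-(OH)2D3 3 nM final, 16 h 37C/5% CO2; B/G FRET substrate 2 h RT; then CellTiter-Glo 30 min RT, luminescence.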

[3] = qHTS assay to identify small molecule agonists of the NFkB signaling pathway (AID 1159509; active = well fitted curve in the direction sought with a large enough effect in the signal ratio in the repeat runs, not every such curve was filed as active; the % refers to the signal ratio; note: series mostly up to about 61 µM; % is set by controls: 0 for no effect and ±100 for the full control effect)
Outline: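 NFkB-bla ME-180 cells carry a beta-lactamase reporter under an NF-kB response element. They were plated overnight, then exposed to compounds for 5 h at 37 C. Read-out is LiveBLAzer FRET after 1.5 hr at room temperature (405 nm excitation; 460/530 nm emission).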

[4] = qHTS assay to identify small molecule agonists of the NFkB signaling pathway - cell viability counter screen (AID 1159515; calls by dose curve; note: series mostly up to about 61 µM; % is set by controls: 0 for no effect and ±100 for the full control effect; nearly all actives have a fitted effect of over 55% in size)
Outline: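 NFkB-bla ME-180 cells, 2,000/well, were plated overnight at 37 C, 5% CO2, then exposed to compounds in DMSO for 5 hr. After the bla FRET read, CellTiter-Glo was added to the same wells; luminescence was read after 30 min at room temperature.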

[5] = qHTS assay to identify small molecule agonists of the endoplasmic reticulum stress response signaling pathway (AID 1159516; active = well fitted activation curve with a large enough effect in the signal ratio in the repeat runs, not every such curve was filed as active; the % refers to the signal ratio; note: % is set by controls: 0 for no effect and ±100 for the full control effect)
Outline: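 CellSensor ESRE-bla HeLa cells, carrying a beta-lactamase reporter driven by the ER stress response element, were plated overnight and exposed to compounds for 5 hr at 37 C. Reporter activity was read as FRET substrate fluorescence after 2 hr at room temperature.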

[6] = qHTS assay to identify small molecule antagonists of the retinoid-related orphan receptor gamma (ROR-gamma) signaling pathway - cell viability counter screen (AID 1159520); note: % is set by controls: 0 for no effect and ±100 for the full control effect; nearly all actives have a fitted effect of over 50% in size
Outline: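 Cytotoxicity was read from cellular ATP (CellTiter-Glo luminescence) after 16 hr at 37 C with 1 uM doxycycline induction. The inducer was added 2 hr after compound transfer to Tet-on ROR gamma CHO cells.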

[7] = biological target: Nuclear receptor ROR-gamma (Homo sapiens) (UniProt P51449); assay: qHTS assay to identify small molecule antagonists of the retinoid-related orphan receptor gamma (ROR-gamma) signaling pathway (AID 1159521;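 note: CHO cells with doxycycline inducible ROR-gamma driving an RORE luciferase reporter; top concentration of the series differs between compounds; % is set by controls: 0 for no effect and ±100 for the full control effect; nearly all actives have a fitted effect of over 50% in size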)
Outline: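 Cells were plated, rested 4 h at 37 C, exposed to compounds for 2 h, then given 1 uM final doxycycline hyclate to induce RORγ expression. After 16 h, ONE-Glo luminescence from the ROR response element reporter was measured.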

[8] = qHTS assay to identify small molecule agonists of the AP-1 signaling pathway - cell viability counter screen (AID 1159525; calls by dose curve; note: nearly all actives have a fitted effect of over 55% in size)
Outline: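 Luminescent ATP readout (Cell Titer Glo, 30 min RT), normalised to DMSO and tetra n-octyl ammonium bromide controls. Cells were ME-180 AP-1-bla in 0.5% dialyzed FBS Opti-MEM, with a 5 h, 37 °C compound exposure.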

[9] = qHTS assay to identify small molecule agonists of the AP-1 signaling pathway (AID 1159526; calls by dose curve; note: % is set by controls: 0 for no effect and ±100 for the full control effect)
[10] = biological target: Retinoic acid receptor RXR-alpha (Homo sapiens) (UniProt P19793); assay: qHTS assay to identify small molecule agonists of the RXR signaling pathway (AID 1159527; calls by dose curve; note: % is set by controls: 0 for no effect and ±100 for the full control effect; nearly all actives have a fitted effect of over 35% in size)
Outline: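 Cells plated at 2,000/well, rested 5 hr at 37 C, pin-dosed with DMSO compound solutions, incubated 16 hr, then loaded with B/G FRET substrate for 2 hr at RT before dual-emission fluorescence reading.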

[11] = qHTS assay to identify small molecule agonists of the RXR signaling pathway - cell viability counter screen (AID 1159529)
Outline: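 Steps: seed RXR-alpha-UAS-bla HEK 293T cells in assay medium containing 2% charcoal-stripped FBS; incubate 5 hr; add compounds in DMSO; incubate 16 hr at 37 C; after the bla read, add CellTiter-Glo and read luminescence at 30 min.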

[12] = qHTS assay to identify small molecule antagonists of the retinoid acid receptor (RAR) signaling pathway - cell viability counter screen (AID 1159551); note: % is set by controls: 0 for no effect and ±100 for the full control effect; nearly all actives have a fitted effect of over 35% in size
Outline: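 C3RL4 cells were seeded overnight at 37 C, then treated with compounds plus 1 uM (final) retinol for 6 h at 37 C. Viability was read as ATP by CellTiter-Glo luminescence after 30 min at room temperature.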

[13] = qHTS assay to identify small molecule antagonists of the retinoic acid receptor (RAR) signaling pathway (AID 1159552)
Outline: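 Retinol at 1 uM final stimulated RARE-luciferase expression in C3RL4 cells exposed to test compounds for 6 hr at 37 C. Reduced luminescence, read 30 min after detection reagent, indicated pathway antagonism.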

[14] = qHTS assay to identify small molecule agonists of the retinoic acid receptor (RAR) signaling pathway (AID 1159553); note: % is set by controls: 0 for no effect and ±100 for the full control effect
Outline: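 C3RL4 cells carrying a RARE luciferase reporter were plated overnight at 37 C, then exposed to compounds in DMSO for 6 hr at 37 C and 5% CO2. Luminescence was read 30 min after luciferase reagent addition at room temperature.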

[15] = qHTS assay to identify small molecule antagonists of the estrogen related receptor (ERR) signaling pathway from Tox21 library - cell viability counter screen (AID 1224834); note: % is set by controls: 0 for no effect and ±100 for the full control effect; nearly all actives have a fitted effect of over 30% in size
Outline: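 ERR reporter cells were plated 6 h before compound addition, then exposed to test compounds in DMSO for 17.5 h at 37 C. Viability was read as CellTiter-Fluor fluorescence after a 30-minute incubation at 37 C.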

[16] = biological target: Luciferin 4-monooxygenase (Photinus pyralis) (UniProt P08659); assay: qHTS assay to identify small molecule inhibitors of firefly luciferase (AID 1224835); note: series mostly up to about 120 µM; % is set by controls: 0 for no effect and ±100 for the full control effect; nearly all actives have a fitted effect of over 25% in size
Outline: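 Inhibition of purified Photinus luciferase is measured by luminescence. Substrate levels (D-luciferin, ATP) sit at their KM values. Each compound is tested in a concentration series.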

[17] = qHTS assay to identify small molecule agonists of the constitutive androstane receptor (CAR) signaling pathway - cell viability counter screen (AID 1224836); note: series mostly up to about 92 µM; % is set by controls: 0 for no effect and ±100 for the full control effect; nearly all actives have a fitted effect of over 45% in size
Outline: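 Cells were seeded and incubated 4 hrs. Compounds were added across 15 concentrations together with PK11195 at 0.75 uM final. Plates were incubated 23 hrs at 37 C. CellTiter-Fluor was added and fluorescence measured.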

[18] = qHTS assay to identify small molecule antagonists of the constitutive androstane receptor (CAR) signaling pathway - cell viability counter screen (AID 1224837); note: series mostly up to about 92 µM; % is set by controls: 0 for no effect and ±100 for the full control effect; nearly all actives have a fitted effect of over 45% in size
Outline: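 HepG2 cells stably expressing hCAR and a CYP2B6-2.2kb reporter were plated and pre-incubated 4 hr at 37 C/5% CO2, then given compounds at 15 concentrations plus 50 nM CITCO (final). After 23 hr, viability was read by CellTiter-Fluor fluorescence.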

[19] = biological target: Nuclear receptor subfamily 1 group I member 3 (Homo sapiens) (UniProt Q14994); assay: qHTS assay to identify small molecule antagonists of the constitutive androstane receptor (CAR) signaling pathway (AID 1224838); note: nearly all actives have a fitted effect of over 40% in size; note: potency is the fitted concentration of half-maximal effect
Outline: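 HepG2 cells stably co-transfected with hCAR and a CYP2B6-2.2kb luciferase reporter were seeded 4 h before compound addition at 15 concentrations. Cells were stimulated with 50 nM CITCO (final) for 24 h at 37 C; luciferase luminescence was then read.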

[20] = qHTS assay to identify small molecule agonists of the endoplasmic reticulum stress response signaling pathway - cell viability counter screen (AID 1159517; calls by dose curve)
Outline: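 HeLa cells carrying an ESRE-driven beta-lactamase reporter receive compound for 5 hr at 37 C. Cell viability is then gauged with CellTiter-Glo by luminescence, 30 min at room temperature.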

Sequence of Retinoic acid receptor RXR-alpha (Homo sapiens) (P19793 whole entry, looked up): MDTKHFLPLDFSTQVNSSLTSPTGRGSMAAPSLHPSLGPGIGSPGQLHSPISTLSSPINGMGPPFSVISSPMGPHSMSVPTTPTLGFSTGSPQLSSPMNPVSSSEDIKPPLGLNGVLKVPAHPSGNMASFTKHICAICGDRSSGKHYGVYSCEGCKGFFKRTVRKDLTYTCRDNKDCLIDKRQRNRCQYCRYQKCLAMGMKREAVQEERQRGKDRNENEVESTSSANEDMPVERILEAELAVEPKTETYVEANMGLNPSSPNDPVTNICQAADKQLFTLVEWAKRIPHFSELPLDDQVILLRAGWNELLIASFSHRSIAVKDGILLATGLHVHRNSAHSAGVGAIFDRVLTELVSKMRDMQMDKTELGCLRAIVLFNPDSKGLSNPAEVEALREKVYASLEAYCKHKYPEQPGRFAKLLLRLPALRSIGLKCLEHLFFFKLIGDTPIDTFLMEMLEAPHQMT
Sequence of Nuclear receptor subfamily 1 group I member 3 (Homo sapiens) (Q14994 whole entry, looked up): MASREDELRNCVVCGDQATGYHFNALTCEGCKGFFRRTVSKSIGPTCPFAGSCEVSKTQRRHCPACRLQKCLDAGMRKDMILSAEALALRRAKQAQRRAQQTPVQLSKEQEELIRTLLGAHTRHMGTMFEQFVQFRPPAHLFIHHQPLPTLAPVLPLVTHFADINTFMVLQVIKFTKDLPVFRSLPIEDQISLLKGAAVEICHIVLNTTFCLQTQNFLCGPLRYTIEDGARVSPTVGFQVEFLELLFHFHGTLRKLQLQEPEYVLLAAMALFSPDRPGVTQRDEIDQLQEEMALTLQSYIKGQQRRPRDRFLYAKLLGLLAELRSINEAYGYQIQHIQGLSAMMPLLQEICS
Sequence of Luciferin 4-monooxygenase (Photinus pyralis) (P08659 whole entry, looked up): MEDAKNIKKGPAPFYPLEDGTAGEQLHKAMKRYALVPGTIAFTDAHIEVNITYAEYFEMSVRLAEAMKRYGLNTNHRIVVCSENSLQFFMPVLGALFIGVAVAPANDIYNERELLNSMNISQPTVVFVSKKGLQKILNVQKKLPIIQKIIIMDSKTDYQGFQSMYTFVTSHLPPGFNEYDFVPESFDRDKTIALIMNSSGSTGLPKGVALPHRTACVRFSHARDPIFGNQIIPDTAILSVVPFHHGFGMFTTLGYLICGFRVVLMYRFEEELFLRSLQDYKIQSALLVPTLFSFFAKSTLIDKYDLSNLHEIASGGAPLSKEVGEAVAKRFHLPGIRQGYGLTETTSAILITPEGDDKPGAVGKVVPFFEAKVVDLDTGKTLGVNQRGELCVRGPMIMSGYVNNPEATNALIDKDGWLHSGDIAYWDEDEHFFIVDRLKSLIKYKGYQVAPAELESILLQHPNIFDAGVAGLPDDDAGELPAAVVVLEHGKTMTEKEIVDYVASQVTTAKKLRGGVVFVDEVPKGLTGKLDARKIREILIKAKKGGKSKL

CO[C@@]1(NC(=O)Cc2cccs2)C(=O)N2C(C(=O)O)=C(COC(N)=O)CS[C@@H]21
inactive: outcome [1] | outcome [2] | outcome [3] | outcome [4] | outcome [5] | outcome [6] | outcome [7] | outcome [8] | outcome [9] | Potency [10] | outcome [11] | outcome [12] | outcome [13] | Potency [14] | outcome [15] | Potency [16] | outcome [17] | outcome [18] | Potency [19]

CCOCCOCC
inactive: outcome [1] | outcome [2] | outcome [3] | outcome [4] | outcome [5] | outcome [6] | outcome [7] | outcome [8] | outcome [9] | Potency [10] | outcome [11] | outcome [12] | outcome [13] | Potency [14] | outcome [15] | Potency [16] | outcome [17] | Potency [19]

COc1nc(N)nc2nc[nH]c12
inactive: outcome [1] | outcome [3] | outcome [4] | outcome [5] | outcome [6] | outcome [7] | outcome [9] | Potency [10] | outcome [11] | outcome [12] | outcome [13] | Potency [14] | outcome [15] | Potency [16] | outcome [17] | outcome [18] | Potency [19]

CCC(=O)c1c(O)cc(O)cc1O
inactive: outcome [1] | outcome [3] | outcome [4] | outcome [5] | outcome [6] | outcome [7] | outcome [8] | outcome [9] | Potency [10] | outcome [11] | outcome [12] | outcome [13] | Potency [14] | outcome [15] | Potency [16] | outcome [17] | outcome [18] | Potency [19]

CC(C)OC(=O)OCOP(=O)(CO[C@H](C)Cn1cnc2c(N)ncnc21)OCOC(=O)OC(C)C
active: Potency [19] 2370 nM
inactive: outcome [1] | outcome [3] | outcome [5] | outcome [20] | outcome [6] | outcome [7] | outcome [8] | outcome [9] | Potency [10] | outcome [11] | outcome [12] | outcome [13] | Potency [14] | outcome [15] | Potency [16] | outcome [17] | outcome [18]

CCC[C@@H]1C[C@@H](C(=O)N[C@@H]([C@H]2O[C@H](SC)[C@H](O)[C@@H](O)[C@H]2O)[C@@H](C)O)N(C)C1
inactive: outcome [1] | outcome [3] | outcome [4] | outcome [5] | outcome [6] | outcome [7] | outcome [8] | outcome [9] | Potency [10] | outcome [11] | outcome [12] | outcome [13] | Potency [14] | outcome [15] | Potency [16] | outcome [17] | outcome [18] | Potency [19]

O=S(=O)(O)c1ccc2c(N=Nc3ccc(S(=O)(=O)O)c4ccccc34)c(O)c(S(=O)(=O)O)cc2c1
inactive: activity change, negative = cytotoxicity [1] -0.166% [at 5.95 µM] | viability change, negative = cytotoxic [2] 6.08% [at 6.95 µM] | activation [3] 0.493% [at 6.95 µM] | activity, negative = cytotoxic [4] 6.88% [at 6.95 µM] | activation [5] -2.39% [at 6.95 µM] | activity change, negative = cytotoxicity [20] 0.511% [at 6.95 µM] | activity, negative = cytotoxicity [6] -3.34% [at 8.39 µM] | activity change, negative = inhibition [7] 0.236% [at 8.39 µM] | activation [9] -3.05% [at 6.97 µM] | activation [10] 0.333% [at 6.98 µM] | activity change, negative = cytotoxicity [11] 0.355% [at 6.97 µM] | activity change, negative = cytotoxicity [12] -2.67% [at 8.39 µM] | activity, negative = inhibition [13] 111% [at 8.39 µM] | activation [14] -2.37% [at 8.36 µM] | viability change, negative = cytotoxic [15] -6.16% [at 8.39 µM] | activity change, negative = inhibition [16] -3.96% [at 10.5 µM] | activity change, negative = cytotoxicity [18] -18.2% [at 8.39 µM] | activity, negative = inhibition [19] -7.08% [at 8.39 µM]

CCCCOC(=O)[C@H](C)O
inactive: outcome [1] | outcome [2] | outcome [3] | outcome [4] | outcome [5] | outcome [6] | outcome [7] | outcome [8] | outcome [9] | Potency [10] | outcome [11] | outcome [12] | outcome [13] | Potency [14] | outcome [15] | Potency [16] | outcome [17] | outcome [18] | Potency [19]

COc1cc(OC)nc(O[C@H](C(=O)O)C(OC)(c2ccccc2)c2ccccc2)n1
inactive: outcome [1] | outcome [2] | outcome [3] | outcome [4] | outcome [5] | outcome [6] | outcome [7] | outcome [8] | outcome [9] | Potency [10] | outcome [11] | outcome [12] | outcome [13] | Potency [14] | outcome [15] | Potency [16] | outcome [17] | Potency [19]

[O-][n+]1cccc(/C(Cl)=N/OC[C@@H](O)CN2CCCCC2)c1
inactive: outcome [1] | outcome [2] | outcome [3] | outcome [4] | outcome [5] | outcome [6] | outcome [7] | outcome [8] | outcome [9] | Potency [10] | outcome [11] | outcome [12] | outcome [13] | Potency [14] | outcome [15] | Potency [16] | outcome [17] | outcome [18] | Potency [19]

CC(C)COC(=O)c1ccccc1
inactive: outcome [1] | outcome [3] | outcome [4] | outcome [5] | outcome [6] | outcome [7] | outcome [8] | outcome [9] | Potency [10] | outcome [11] | outcome [12] | outcome [13] | Potency [14] | outcome [15] | Potency [16] | outcome [17] | outcome [18] | Potency [19]

NC(=O)[C@@H]1CSSCCC(=O)N[C@@H](CCCCN=C(N)N)C(=O)NCC(=O)N[C@@H](CC(=O)O)C(=O)N[C@@H](Cc2c[nH]c3ccccc23)C(=O)N2CCC[C@H]2C(=O)N1 ([Mpa][hArg]GDWPC-NH2; disulfide 1-7)
inactive: outcome [1] | outcome [2] | outcome [3] | outcome [5] | outcome [20] | outcome [6] | outcome [7] | outcome [9] | Potency [10] | outcome [11] | outcome [12] | outcome [13] | Potency [14] | outcome [15] | Potency [16] | outcome [17] | outcome [18] | Potency [19]
